# Compound activity deposited in PubChem BioAssay by National Center for Advancing Translational Sciences (NCATS).
# In the library only some 7.5% were active in any assay of this set; here they are far more common.
# FLuc modulator: counter-screen for miR-21 project: firefly luciferase inhibitors or activators. P08659. AID 588342. purified FLuc, Km substrates, luminescence inhibition. Potency, µM (doses to about 57.5 µM), hits mostly inhibitors. 360,000 compounds, 6.9% hits; further: nearly all actives have a fitted effect of over 55% in size
# Target sequence (P08659 whole entry, looked up): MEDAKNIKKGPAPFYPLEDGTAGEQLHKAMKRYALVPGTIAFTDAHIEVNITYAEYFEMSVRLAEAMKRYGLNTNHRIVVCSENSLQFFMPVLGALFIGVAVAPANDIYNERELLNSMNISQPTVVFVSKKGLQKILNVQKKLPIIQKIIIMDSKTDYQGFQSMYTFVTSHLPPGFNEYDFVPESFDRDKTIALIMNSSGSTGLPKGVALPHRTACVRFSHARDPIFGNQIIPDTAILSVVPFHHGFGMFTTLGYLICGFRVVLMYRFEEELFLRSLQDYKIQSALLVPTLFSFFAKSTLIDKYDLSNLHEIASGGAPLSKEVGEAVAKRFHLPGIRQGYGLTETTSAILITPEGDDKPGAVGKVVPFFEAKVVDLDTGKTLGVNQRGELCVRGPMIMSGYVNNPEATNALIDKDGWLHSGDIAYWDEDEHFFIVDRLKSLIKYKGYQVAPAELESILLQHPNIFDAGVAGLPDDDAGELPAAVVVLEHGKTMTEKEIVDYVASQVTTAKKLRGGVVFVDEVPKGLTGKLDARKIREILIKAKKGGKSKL
#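 Biochemical qHTS of compounds, final roughly 60 µM downward over six points, against 10 nM purified firefly luciferase using Km concentrations of substrates (10 uM D-luciferin, 10 uM ATP) in Tris acetate pH 7.5 buffer; luminescence output.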
# ELG1 genotox: induces genotoxicity in HEK293T cells with luciferase-tagged ELG1. Potency, µM (highest dose often 46 µM), actives largely listed as activators. 330,000 compounds, 1.3% hits. HEK293T ELG1-luciferase reporter, luminescence, 16 h; further: nearly all actives have a fitted effect of over 60% in size
#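 HEK293T cells expressing luciferase-tagged ELG1 were treated with compound or DMSO for 16 hr at 37°C. Luciferase activity was then read after 30 min with ONE-Glo at room temperature; rising signal flags genetic stress.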
# NPC1 promoter act: activators of NPC1 promoter. Huh7 NPC1 promoter luciferase reporter, 24 h. Potency, µM (series often up to 9.22 µM), hits mostly activators. 320,000 compounds, 2.4% hits; further: nearly all actives have a fitted effect of over 60% in size
#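 Cells: Huh7 expressing luciferase under the NPC1 promoter, 1500/well. Seeded 2 h, compound added, incubated 24 h at 37 °C. Luciferase reagent, 10 min ambient, then luminescence.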
# SMN2 splice enh: enhancers of SMN2 splice variant expression; HEK293 SMN2-luciferase splicing reporter, luminescence, 30-36 h; Potency, µM (doses to about 46.1 µM), hits mostly activators; 210,000 compounds, 2.8% hits; AID 1458; further: nearly all actives have a fitted effect of over 55% in size
#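 HEK293 cells carry an SMN2 […]–luciferase reporter in which exon 7 inclusion puts luciferase in frame. Cells were plated 10-12 h before compound addition, then incubated 30-36 h at 37C. ONE-Glo luminescence was read; sodium butyrate at 4.5 mM final served as control.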
# Rab9 promoter act: activators of Rab9 promoter. Potency, µM (titrated, usually from 9.22 µM), usual class: activators. Huh7 Rab9 promoter-luciferase reporter, luminescence, 24 h. 320,000 compounds, 2.8% hits. AID 485297; further: nearly all actives have a fitted effect of over 60% in size
#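 Measured in stably transfected Huh7 cells bearing a Rab9 promoter–luciferase construct: 24 h compound treatment at 37 °C, followed by luminescence detection.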
# Hits are given with their value; i = inactive; ? = inconclusive; nt = not tested or not shown; [ ] = remark or other dose. The call rests on the fitted dose curve; in most records, active means well fitted curve in the direction sought with a large enough effect; inconclusive means small, poorly fitted or top-dose-only effect, or another doubt; inactive means no such curve, though single readings can be large; an effect the other way counts as inactive or inconclusive.
SMILES,FLuc modulator,ELG1 genotox,NPC1 promoter act,SMN2 splice enh,Rab9 promoter act
CCC(=O)Nc1nnc(/C=C/c2ccc(OC)cc2)s1,6µM,i,?,nt,?
Cc1cccc(NC(=O)c2cc(-c3cc(C)ccc3O)n[nH]2)c1,3µM,?,1.1µM,nt,?
Cc1ccsc1/C=N/NC(=O)c1ccc(Cn2cc(Br)cn2)o1,i,i,i,i,i
COc1cc2c(cc1NC(=O)COc1cc(C)cc(C)c1)oc1ccccc12,i,nt,nt,i,nt
Cc1nc2cc(C)c(C)cc2s1,?,i,i,nt,i
COc1ccc(-c2ccc(SCC(=O)c3cccs3)nn2)cc1OC,19µM,i,i,?,i
C=C1CC[C@H](O)C/C1=C/C=C1\CCC[C@]2(C)C([C@H](C)CCCC(C)(C)O)CC[C@@H]12 (stereo partly specified),nt,nt,nt,i,nt
Brc1ccc(-c2nc3ccccn3c2Nc2ccc3c(c2)OCCO3)o1,13µM,nt,nt,?,nt
Nc1ccc(-c2nc3ccc(-c4nc5ccccc5o4)cc3[nH]2)cc1,?,i,i,i,i
C[C@@H]1C[C@H]2[C@@H]3C[C@H](F)C4=CC(=O)C=C[C@]4(C)[C@@]3(Cl)[C@@H](O)C[C@]2(C)[C@H]1C(=O)COC(=O)C(C)(C)C,i,i,i,nt,i
COc1ccccc1/C=N\Nc1ccccc1[N+](=O)[O-],1.9µM,9.2µM,?,nt,2µM
N=c1oc2ccc(Cl)cc2cc1C(=O)NC1CCCCCC1,?,i,i,nt,i
COc1cc(/C=C2/C(=O)NN(c3cccc(Cl)c3)C2=O)cc(OC)c1O,21.3µM,i,i,nt,i
O=C(O)c1ccc(/C=N/NC(=O)c2cc(-c3cccs3)nc3ccccc23)cc1,6.01µM,i,i,i,i
COc1ccc(-c2nc(-c3ccncc3)no2)cc1OC,9.53µM,16.4µM,?,?,i
COc1ccc(C2=NN(S(C)(=O)=O)C(c3cccs3)C2)cc1 (stereo unspecified),11µM,?,3.5µM,nt,0.89µM
O=C(Nc1nnc(-c2ccc3c(c2)CCCC3)o1)c1ccccc1,19µM,?,i,i,i
O=C(OCC(=O)C12CC3CC(CC(C3)C1)C2)c1cccnc1Cl,17µM,i,i,i,i
COc1cc([N+](=O)[O-])ccc1N/C=C/C(=O)c1cccs1,0.12µM,?,0.501µM,1.58µM,1.12µM
Cc1ccc(C(=O)c2coc3c2C(=O)C(=O)c2ccccc2-3)cc1,?,14µM,i,i,i
CC(C)[C@H](NC(=O)c1ccc(C(C)(C)C)cc1)C(=O)N1CCN(Cc2ccc3c(c2)OCO3)CC1,nt,i,nt,nt,nt
Cc1noc(C)c1NC(=O)N(C)C[C@H]1Oc2ccc(NC(=O)NC3CCCCC3)cc2C(=O)N([C@H](C)CO)C[C@@H]1C,nt,i,nt,nt,nt
O=C(Nc1cccnc1)c1ccc(Oc2ccccc2)cc1,3.38µM,4.11µM,?,i,?
Cc1ccccc1CN1CCN(c2nc3ccccc3s2)CC1,4.8µM,21µM,1.6µM,nt,1.4µM
CCNC(=O)NC(=O)C(C)Sc1nc2ccccc2n1CC(C)C (stereo unspecified),i,i,i,i,i
SMILES,FLuc modulator,ELG1 genotox,NPC1 promoter act,SMN2 splice enh,Rab9 promoter act
CCCC(=O)Nc1nc(-c2ccccc2)ns1,16.9µM,i,?,?,?
COc1ccc(-c2cc(-c3cc(C)ccc3O)[nH]n2)cc1,12µM,?,i,nt,i
COCCNC(=O)[C@H]1N2C(=O)c3ccccc3C2SC1(C)C (stereo partly specified),i,i,i,nt,i
Cc1c(C(=O)Nc2cccc(Cl)c2)c2ccccn2c1CCc1ccncc1,16.9µM,i,i,i,i
Cc1ccc(-n2nc(C)c3c2OC(N)=C(C#N)C3c2ccoc2)cc1 (stereo unspecified),10.7µM,i,i,i,i
Cc1ccc(/C=C/c2nc3ccccc3n2S(=O)(=O)c2ccc(Br)cc2)cc1,0.76µM,nt,nt,nt,nt
O=C(COC(=O)c1cnccn1)c1ccc2c(c1)CCCC2,4.8µM,i,i,i,i
CCN(C(=O)Cn1nc(Cc2ccncc2)c2ccccc2c1=O)c1cccc(C(F)(F)F)c1,i,nt,nt,i,nt
Cc1cnc(NC(=O)c2ccncc2)s1,?,i,i,?,i
CC(C)Oc1ccc(/C=C/C(=O)NCC2COc3ccccc3O2)cc1 (stereo unspecified),15µM,i,i,nt,i
CCc1nnc(NC(=O)CSc2nc3c(cc2C#N)CCC3)s1,0.85µM,?,2.8µM,13µM,2.2µM
COc1ccc2[nH]c(C(=O)O)c(NC(=O)c3cc(OC)c(OC)c(OC)c3)c2c1,?,i,i,nt,i
CC(C)(C)C1CCC(OC(=O)c2cncc(Br)c2)CC1 (stereo unspecified),7.6µM,?,?,i,1.8µM
C/C(=N\Nc1ccccn1)c1cccs1,6.7µM,?,3.5µM,32µM,3.2µM
CCOCCCNC(=S)Nc1ccc2nc(N3CCOCC3)cc(C)c2c1,i,i,i,nt,i
Cc1ccc(OCC(=O)O/N=C(\N)c2ccccn2)cc1,13.5µM,?,3.98µM,12.6µM,2.51µM
CCOC(=O)C1(Cc2cccc(OC)c2)CCCN(C(=O)CCc2cccnc2)C1 (stereo unspecified),17µM,?,i,nt,?
CCCC(C)NC(=O)c1ccc(-c2ccccc2)cc1 (stereo unspecified),?,?,?,nt,1.78µM
Cc1ccc(-n2nc(CO)c(C(=O)NCCCc3ccccc3)n2)cc1C,5.4µM,nt,nt,i,nt
COc1ccc(OC)c(NCc2cccn2-c2nnc(N3CCCCC3)s2)c1,i,nt,nt,nt,nt
Cc1ccc(Nc2nc(-c3ccc(C)cc3)c(CC(=O)O)s2)cc1,?,i,i,i,i
CCCn1c(C)cc(C(=O)COC(=O)c2ccc(Cl)c(S(=O)(=O)N3CCCC3)c2)c1C,2.4µM,i,i,i,i
c1ccc(C2Nc3ccccc3C3OCCCC23)cc1 (stereo unspecified),i,i,i,nt,i
COc1ccc(-c2csc(NC(=O)CSc3nc(C)nc4sc(C(=O)O)c(C)c34)n2)cc1,27µM,i,i,nt,i
C=CCOc1ccc2nc(NC(=O)OC)[nH]c2c1,?,9.2µM,i,11µM,i
SMILES,FLuc modulator,ELG1 genotox,NPC1 promoter act,SMN2 splice enh,Rab9 promoter act
COc1cc(/C=N/NC(=O)c2cccc([N+](=O)[O-])c2)ccc1OCc1ccc(C)cc1,21µM,?,i,?,i
Cc1ccc(-c2cc(C(=O)Nc3cccnc3)[nH]n2)c(O)c1C,3.4µM,9.2µM,?,nt,4µM
COc1ccc(C)cc1-n1nc2ccccc2n1,i,i,i,i,i
COc1ccccc1/C=C1\SC(=S)N(CCC(=O)Nc2ccc(C(=O)O)c(O)c2)C1=O,6µM,i,i,nt,i
C=CCn1c(N)c(C(=O)NCCC2=CCCCC2)sc1=S,?,?,i,12.6µM,i
Cc1ccc(OC(=O)c2cccc([N+](=O)[O-])c2)c(-n2nc3ccccc3n2)c1,?,?,3.5µM,13µM,2.8µM
CCOC(=O)c1cn(CC)c2c(ccc3ccccc32)c1=O,24µM,i,i,nt,i
COc1cc(/C=C/C(=O)OCN2C(=O)c3ccccc3C2=O)ccc1OC(F)F,i,i,i,nt,i
CCOC(=O)c1c(SCC(=O)Nc2nccs2)nc(C)c(C)c1C,i,?,2.8µM,nt,2.5µM
Cc1cc(/C=N\O)c(C)n1-c1ccncc1,i,i,i,i,i
Cc1nc2c3cc(F)ccc3n(Cc3ccccc3)c2s1,i,i,i,i,i
COC(=O)c1cn[nH]c1NC(=S)Nc1ccc(Cl)c(Cl)c1,0.43µM,0.41µM,0.63µM,10µM,0.35µM
O=C(c1ccc(F)cc1)C1CCN(C(=S)NCC2CCCO2)CC1 (stereo unspecified),i,i,i,nt,i
O=C1c2ccccc2NC(c2ccc(O)cc2)N1/N=C/c1ccc(O)cc1 (stereo unspecified),i,i,i,i[1.84 µM],i
